In PubChem BioAssay (NCI):
This is part of a sample that, as a whole, favours compounds with a hit. Of some 79,000 tested, about 15% had one in any assay. No stated cut-off is given here; in the data, active means growth inhibition above about 70%; inactive means the rest.

Experiments:
[1] = NCI Yeast Anticancer Drug Screen. Data for the rad50 strain (AID 155);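 further: 0% = growth of vehicle-only cultures of the same strain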; details: S. cerevisiae rad50 strain growth inhibition; at 50.0 µM; stronger effect = higher value
How it was run: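 A DNA repair-deficient yeast mutant serves as the test organism; compound-induced growth inhibition is calculated against vehicle-treated cells.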

[2] = NCI Yeast Anticancer Drug Screen. Data for the mec2-1 strain (AID 157); details: S. cerevisiae mec2-1 strain, at 50.0 µM, stronger effect = higher value
How it was run: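 mec2-1 yeast strain, carrying an alteration in DNA damage repair or cell cycle control, was exposed to compounds; growth inhibition was measured relative to vehicle-treated controls.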

[3] = NCI Yeast Anticancer Drug Screen. Data for the sgs1 mgt1 strain (AID 161);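 further: 0% = growth of cultures given vehicle only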; details: S. cerevisiae sgs1 mgt1 strain, at 50.0 µM, stronger effect = higher value
How it was run: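 Growth of a repair-deficient yeast mutant was monitored after compound treatment and expressed as inhibition relative to vehicle-treated cultures.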

[4] = NCI Yeast Anticancer Drug Screen. Data for the cln2 rad14 strain (AID 165);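 further: 0% = growth equal to vehicle treated cultures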; details: S. cerevisiae cln2 rad14 strain, at 50.0 µM, stronger effect = higher value
How it was run: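 Yeast carrying cln2 and rad14 alterations (cell cycle control and DNA damage repair) were exposed to compounds. Growth inhibition was measured against vehicle-treated controls.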

[5] = NCI Yeast Anticancer Drug Screen. Data for the bub3 strain (AID 167); details: S. cerevisiae bub3 mutant strain, at 50.0 µM, stronger effect = higher value
How it was run: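 Inhibition values come from growth of compound-treated mutant yeast normalised to vehicle-treated controls.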

[6] = NCI Yeast Anticancer Drug Screen. Data for the mlh1 rad18 strain (AID 175); details: S. cerevisiae mlh1 rad18 strain growth inhibition; at 50.0 µM; stronger effect = higher value
How it was run: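 Growth inhibition of the yeast strain was measured after compound exposure and expressed relative to vehicle-treated controls. The strain carries defined defects in DNA damage repair.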

Measured: growth inhibition

N=C(CC(=O)Nc1ccccn1)c1ccccc1
inactive: [1] 1.25% | [2] -28.7% | [3] -23.3% | [4] -32% | [5] -20.9% | [6] -16.6%

CCCCCCCCCCCCNC(=O)c1ccccc1O
inactive: [1] 13.2% | [2] 23.6% | [3] 17.9% | [4] 20.8% | [5] 10.6% | [6] 35.8%

CCOC(=O)NC1C2CC3C(C2)C31 (stereo not drawn)
inactive: [1] -54.6% | [2] -32.7% | [3] -29.4% | [4] -20.6% | [5] -52.4% | [6] -32.5%

Cc1ccc(S(=O)(=O)NC(Cc2ccc(O)cc2)C(=O)O)cc1 (stereo not drawn)
inactive: [1] 1.5% | [2] -8.4% | [3] 5.25% | [4] -57.2% | [5] 12.6% | [6] 35.5%

CCOC(=O)[C@H]1Nc2ccc(Cl)cc2[C@H]2OCC[C@@H]12
inactive: [1] 5.5% | [2] -10.9% | [3] -2.4% | [4] 23.8% | [5] 3.15% | [6] -0.7%

CN(C)c1ccc([O-])cc1.CN(C)c1ccc([O-])cc1.CN(C)c1ccc([O-])cc1.CN(C)c1ccc([O-])cc1.[Ti+4]
inactive: [1] 26.9% | [2] -19.4% | [3] 4.65% | [4] 19.3% | [5] 4.95% | [6] -2.6%

CCC/C=C1\CCC(CN(C)C)C1=O (stereo not drawn)
inactive: [1] -9.8% | [2] 7.85% | [3] 18.6% | [4] -1.4% | [5] -11.9% | [6] 15.1%

C=Cc1ccc(C[n+]2cccc(C(N)=O)c2)cc1
inactive: [1] -15.2% | [2] -17% | [3] -2.95% | [4] -1.75% | [5] 17.2% | [6] -35.9%

CN(C)CC1CCc2c(n(C)c3ccccc23)C1=O (stereo not drawn)
inactive: [1] -2.55% | [2] -2.85% | [3] 5.2% | [4] -51.8% | [5] -4.35% | [6] 10.6%

O=C1c2ccccc2Cc2ccccc21
inactive: [1] 3.5% | [2] 7.75% | [3] -1.7% | [4] -19.4% | [5] 16.4% | [6] 7.55%

c1cnc2cccnc2c1
inactive: [1] -16.1% | [2] -30.4% | [3] -14.7% | [4] -6.15% | [5] -8.6% | [6] -9.9%

C1=Cc2nc1c(-c1ccncc1)c1ccc([n-]1)c(-c1ccncc1)c1nc(c(-c3ccncc3)c3ccc([n-]3)c2-c2ccncc2)C=C1.[Zn+2]
inactive: [1] -20.6% | [2] -9.45% | [3] -8.95% | [4] 15.7% | [5] 18.9% | [6] -3.65%

CN(C)S(=O)(=O)N1CCCc2ccccc21
inactive: [1] 3.4% | [2] 8.8% | [3] 3.55% | [4] 7.1% | [5] 31.1% | [6] 11%

COc1ccc(C23OC2Oc2cc(OC4CCCCO4)ccc2C3=O)cc1 (stereo not drawn)
inactive: [1] 10.1% | [2] -8.45% | [3] -6.25% | [4] -6.4% | [5] 0.35% | [6] 2.55%

C[C@@H]1C[C@H](C)OC(CO)O1 (stereo partly drawn) (tested in a mixture with another compound)
inactive: [1] 13.4% | [2] -1.3% | [3] 0.25% | [4] 12.2% | [5] -12.6% | [6] 19.3%

Nc1nc2c(ncn2C2C=CC(CO)C2)c(=O)[nH]1 (stereo not drawn)
inactive: [1] 7.6% | [2] 12.5% | [3] 3.9% | [4] 10.4% | [5] -2.1% | [6] 4.25%

CC1(C)C(=O)C(=Cc2ccco2)C1=O
inactive: [1] -18.9% | [2] 0.85% | [3] -23.4% | [4] 3.2% | [5] -14.2% | [6] 13%

O=c1nc2oc(-c3ccccc3)cn2c(=O)n1-c1ncc(-c2ccccc2)o1
inactive: [1] 1.35% | [2] -6.9% | [3] 1.4% | [4] 22.4% | [5] 8.1% | [6] 6.05%

CC1(C)OC(=O)N=C1c1ccc(Cl)cc1
inactive: [1] -20.2% | [2] -10% | [3] -19.8% | [4] 12.5% | [5] -20% | [6] -12.2%

Cn1cnc(N)c(N=O)c1=O
inactive: [1] -0.1% | [2] 8.65% | [3] 10.1% | [4] 18.7% | [5] -9.75% | [6] 6%

CC1=CCC(C(C)(C)OCCCO)CC1 (stereo not drawn)
inactive: [1] 15.8% | [2] 14% | [3] -17.6% | [4] 10.7% | [5] 4.4% | [6] 22%

COc1cccc(-c2nnc(-c3cccc(OC)c3)o2)c1
inactive: [1] 25.4% | [2] -12.1% | [3] 16.6% | [4] 1.95% | [5] 25.5% | [6] 0.2%

CC(=O)Nc1ccccc1O
inactive: [1] -4.75% | [2] -15.2% | [3] -0.85% | [4] -18.3% | [5] 0.35% | [6] 14.2%

NC1(N)ON(c2ccc(C=O)cc2)C(c2ccc([N+](=O)[O-])cc2)S1 (stereo not drawn)
inactive: [1] 18.3% | [2] 8.45% | [3] 11% | [4] 16.3% | [5] -0.7% | [6] 16.7%

O=C(Nc1ccc(Cl)cc1)Nc1nnc2nc(C(C(=O)c3ccc(O)cc3O)c3nc4nnc(NC(=O)Nc5ccc(Cl)cc5)n4[nH]c3=O)c(=O)[nH]n12
inactive: [1] 25.6% | [2] 39.9% | [3] 44.2% | [4] 60.9% | [5] 14.7% | [6] 12.3%

COc1ccc(Cc2ccc(OC)cc2)cc1
inactive: [1] -34.2% | [2] -5.3% | [3] 8.15% | [4] -9.15% | [5] 5.15% | [6] -15%

Cc1ccc(O)cc1C=C(Cl)Cl
inactive: [1] 18.6% | [2] 0.25% | [3] 35.6% | [4] 22.8% | [5] -0.3% | [6] 11.4%

Cc1ccn2c(-c3ccccc3)nnc2c1
inactive: [1] -23.6% | [2] -17.7% | [3] -14.6% | [4] -11.8% | [5] -18.1% | [6] -16%

OC1(c2ccc(-c3ccccc3)cc2)c2ccccc2-c2ccccc2C1(O)c1ccc(-c2ccccc2)cc1 (stereo not drawn)
inactive: [1] 6.45% | [2] -5.95% | [3] -2.2% | [4] 2% | [5] 6.3% | [6] 7.05%

CCCCCCCCCCCC(=O)NC(=S)Nc1cc(OC)ccc1OC
inactive: [1] -17.9% | [2] -7.25% | [3] -2.9% | [4] -47.3% | [5] -3.85% | [6] -0.95%

Cc1cc(Cl)cc2c1NC(=O)C2(O)CC(=O)c1ccco1 (stereo not drawn)
inactive: [1] 6.55% | [2] -12.4% | [3] -13.8% | [4] 9.65% | [5] -11.7% | [6] -4.65%

CCCCCCCCCCCCCCCCCCCCOC1OC(COC(C)=O)C(OC(C)=O)C(OC(C)=O)C1OC(C)=O (stereo not drawn)
inactive: [1] -21.3% | [2] -14.2% | [3] -16.9% | [4] 12% | [5] -5.7% | [6] -20.4%

CN1C(c2ccccc2)=C(C#N)C(=O)CC(c2ccc(Cl)cc2)N1C (stereo not drawn)
inactive: [1] -7.75% | [2] 0.05% | [3] -4.75% | [4] -15.8% | [5] -15.8% | [6] 2.65%

CCSc1nc(C)c(C)c(=O)[nH]1
inactive: [1] 14.2% | [2] -10.9% | [3] 22.4% | [4] 16% | [5] 21.8% | [6] 12.8%

O=c1cc(NC(c2ccccc2)c2ccccc2)[nH]c(=O)[nH]1
inactive: [1] -5.25% | [2] 22.1% | [3] 8.95% | [4] -10.4% | [5] 19.1% | [6] 27.6%

O=C(COc1ccc(Cl)cc1)OCCCl
inactive: [1] 10% | [2] 8.3% | [3] 9.1% | [4] 0.35% | [5] 9.3% | [6] 8.3%

O=C(Nc1c(Cl)cccc1Cl)OCc1ccco1
inactive: [1] 7.5% | [2] -10.6% | [3] 24.1% | [4] 3.15% | [5] 23.4% | [6] 19.6%

CC1(C)c2ccccc2C(=O)C12CCC(=O)CC2
inactive: [1] 9.2% | [2] -3.4% | [3] 18.8% | [4] 26.4% | [5] 18.9% | [6] 17.5%
